# Bioassay records (PubChem)
# Sampled rows, rich in hits. Any-hit rate of the full collection: about 7.4%.
# NPC1 prom act: qHTS Assay for NPC1 Promoter Activators | Huh7 NPC1 promoter luciferase reporter, 24 h | Potency, µM (series often up to 9.22 µM), for inactives: top-dose activation, most hits filed as activators | 320,000 tested, 2.4% active; also: % of control where 0% means no effect; nearly all actives have a fitted effect of over 60% in size
#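 Luminescence from an NPC1 promoter-driven luciferase reporter in stably transfected Huh7 cells was measured after 24 h compound treatment at 37 °C, followed by 10 min ambient incubation with luciferase detection reagent.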
# Rab9 prom act: qHTS Assay for Rab9 Promoter Activators; Potency, µM (highest dose often 9.22 µM), for inactives: at the top dose activation, negative = inhibition, usual class: activators; Huh7 Rab9 promoter-luciferase reporter, luminescence, 24 h; 320,000 tested, 2.8% active; also: % of control where 0% means no effect; nearly all actives have a fitted effect of over 60% in size
#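 Promoter activation is measured as luciferase luminescence in Huh7 cells stably transfected with a Rab9 promoter–luciferase construct, following 24 h compound exposure at 37 °C and 10 min reagent incubation at ambient temperature.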
# SMN2 splice up: qHTS Assay for Enhancers of SMN2 Splice Variant Expression; HEK293 SMN2-luciferase splicing reporter, luminescence, 30-36 h; Potency, µM (highest dose often 46.1 µM), inactives show at the highest dose activity change, positive = activation, actives largely listed as activators; 210,000 tested, 2.8% active; AID 1458, 2008; also: % of control where 0% means no effect; nearly all actives have a fitted effect of over 55% in size
#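 qHTS luciferase splicing reporter: luminescence rises when SMN2 exon 7 is included in transfected HEK293 cells. Compound exposure lasted 30-36 h at 37C, with 4.5 mM final sodium butyrate as control, followed by a ONE-Glo read.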
# FLuc modulator: qHTS profiling assay for firefly luciferase inhibitor/activator using purifed enzyme and Km concentrations of substrates (counterscreen for miR-21 project); Luciferin 4-monooxygenase (Photinus pyralis), P08659; purified FLuc, Km substrates, luminescence inhibition; Potency, µM (series often up to 57.5 µM), inactives show at the top dose activity change, negative = inhibition, hits mostly inhibitors; 360,000 tested, 6.9% active; AID 588342, 2011;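 also: plate controls were vehicle for no effect and reference inhibitor for full effect; nearly all actives have a fitted effect of over 55% in size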
# Target sequence (P08659 whole entry, looked up): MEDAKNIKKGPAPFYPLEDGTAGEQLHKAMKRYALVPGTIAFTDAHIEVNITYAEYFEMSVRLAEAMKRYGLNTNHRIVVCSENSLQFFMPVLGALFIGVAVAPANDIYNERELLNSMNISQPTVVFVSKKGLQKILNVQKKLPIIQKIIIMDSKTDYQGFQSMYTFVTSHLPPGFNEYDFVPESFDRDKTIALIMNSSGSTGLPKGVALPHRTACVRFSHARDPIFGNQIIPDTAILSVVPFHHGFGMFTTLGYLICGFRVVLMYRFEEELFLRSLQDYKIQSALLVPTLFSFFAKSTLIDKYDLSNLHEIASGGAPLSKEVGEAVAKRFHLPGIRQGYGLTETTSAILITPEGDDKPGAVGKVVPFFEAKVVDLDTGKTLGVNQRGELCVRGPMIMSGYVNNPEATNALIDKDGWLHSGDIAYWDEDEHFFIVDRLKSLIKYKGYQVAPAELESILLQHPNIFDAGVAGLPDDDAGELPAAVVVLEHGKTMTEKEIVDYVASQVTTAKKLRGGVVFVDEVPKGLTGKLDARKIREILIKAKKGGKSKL
#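 Purified P. pyralis luciferase, 10 nM final, with Km-level 10 uM D-luciferin and 10 uM ATP in 50 mM Tris acetate pH 7.5, 10 mM Mg acetate, 0.01% Tween-20, 0.05% BSA; 6-point qHTS titration about 60 µM downward; luminescence read.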
# p53 reactivation: qHTS assay for re-activators of p53 using a Luc reporter; H1299 p53-A138V BP100-luciferase reporter, luminescence, 24 h; Potency, µM (doses to about 92.2 µM), inactives show at the top dose activity change, positive = activation, usual class: activators; 320,000 tested, 0.063% active; AID 504706, 2011; also: % of control where 0% means no effect; nearly all actives have a fitted effect of over 45% in size
#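 p53-null H1299 cells stably carrying temperature-sensitive p53-A138V and a BP100-luciferase reporter were pinned with compounds (4-point, 1:5 series) and held 24 hrs at 37 deg C. Luminescence was read 10 min after detection reagent.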
# ELG1 genotox: qHTS screen for small molecules that induce genotoxicity in human embryonic kidney (HEK293T) cells expressing luciferase-tagged ELG1; HEK293T ELG1-luciferase reporter, luminescence, 16 h; 330,000 tested, 1.3% active; Potency, µM (highest dose often 46 µM), for the others: top-dose activity change, positive = activation, actives largely listed as activators; also: % of control where 0% means no effect; nearly all actives have a fitted effect of over 60% in size
#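 16 hr compound incubation (37 °C, 5% CO2) of HEK293T cells carrying luciferase-tagged ELG1; luciferase then measured by ONE-Glo luminescence after 30 min at RT.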
# Numbers without * were called inactive; ? = inconclusive; · = not tested or not shown; [ ] = remark or other dose. Calls follow the shape of the dose curve; as a rule, active = well fitted curve in the direction sought with a large enough effect; inconclusive = small, poorly fitted or top-dose-only effect, or another doubt; inactive = no such curve, though single readings can be large; an effect the other way counts as inactive or inconclusive. Potency is read from the fitted curve at half-maximal effect.
SMILES,NPC1 prom act,Rab9 prom act,SMN2 splice up,FLuc modulator,p53 reactivation,ELG1 genotox
CC(C)C(=O)Nc1nc2cc3c(cc2s1)OCO3,?,?,-7%,13µM*,17%,18µM*
O=C(N/N=C/C1CC=CCC1)c1cc(Br)ccc1O (stereo not given),-1%,1%,6%,13µM*,10%,1%
O=C(NCCc1ccccc1)C1CCCN1C(=O)Nc1ccc(Cl)cc1 (stereo not given),-2%,6%,·,1%,-2%,1%
CC(=NNC(=O)Cn1ccc(C(F)(F)F)n1)c1ccc(-n2ccnc2)cc1,·,·,·,·,-7%,-3%
O=C(c1cc(-c2ccc(F)cc2)nc2ccccc12)N1CCN(C2CCS(=O)(=O)C2)CC1 (stereo not given),9%,19%,·,9.5µM*,1%,0%
O=C(NCC1CCCO1)c1sc2cc(Cl)ccc2c1Cl (stereo not given),3.2µM*,2µM*,13µM*,11µM*,?,?
CSc1nnc(-c2ccccc2Cl)o1,10%,22%,14%,?,7%,?
Oc1ccc(/C=N/Nc2ccc(C(F)(F)F)cn2)c(O)c1,-21%,12%,·,12µM*,11µM*,?
Cc1cc(C(=O)Cn2nnc3ccccc3c2=O)c(C)n1-c1ccccc1F,0.45µM*,0.4µM*,11µM*,0.34µM*,?,?
Cc1ccc(-c2cn(-c3cccc(Cl)c3)c(S(=O)(=O)CC(=O)Nc3cccc(C)c3)n2)cc1,·,·,16µM*,-13%,·,·
O=C1c2ccccc2C(=O)C1(c1ccccc1)N1CCN(c2cccc(C(F)(F)F)c2)CC1,·,·,-9%,2%,·,·
O=C(/C=C/c1ccc([N+](=O)[O-])cc1)Nc1cccnc1,2.8µM*,3.5µM*,13µM*,5.4µM*,4%,?
CCOC(=O)c1sc2nc(C)n(CC(=O)Nc3cccc(Cl)c3)c(=O)c2c1C,·,·,-8%,1%,·,·
N#CCCN1CCN(C(=S)c2ccc(-c3ccc(Cl)cc3)o2)CC1,16%,25%,-16%,21µM*,15%,?
Cc1cccc(NC(=O)Cn2c(=O)oc3cc(S(=O)(=O)NCc4ccccc4)ccc32)c1,·,·,0%,-4%,·,·
Cc1cc(NC(=O)c2ccc3c(c2)OCCO3)cc(-c2nc3ccccc3o2)c1O,·,·,-1%,-10%,·,·
COC(=O)c1sc(NC(=O)c2c(C)noc2C)nc1C,6%,-2%,·,24µM*,9%,?
NC(=S)N/N=C/c1c[nH]c2ccc(OCc3ccccc3)cc12,-2%,0%,·,21µM*,-53%,-7%
COc1ccccc1OCCNC(=O)c1cccc(S(=O)(=O)NCc2ccccc2)c1,-3%,-7%,·,-1%,-1%,0%
C=CCOc1ccc(/C=N/NC(=O)C(=O)N2CCCCCC2)cc1OC,-4%,3%,·,-1%,0%,4%
O=C(Cc1ccccc1F)Nc1nc2ccccc2[nH]1,11%,22%,18%,-17%,-4%,10%
COc1ccc(Cl)cc1-c1nc(-c2ccncc2)no1,29%,18%,28µM*,1%,3%,?
O=C(Nc1nc(-c2ccc(F)c(F)c2)cs1)c1ccc(OCC2CCCO2)cc1 (stereo not given),-28%,-34%,·,-26%,-4%,-2%
Cc1ccc(C(=O)C(C)OC(=O)C2CCN(c3ccc(C(F)(F)F)cn3)CC2)cc1C (stereo not given),3%,1%,·,-43%,5%,6%
COc1cc(/C=C2\SC(=S)N(NC(=O)c3cccnc3)C2=O)ccc1O,-1%,-1%,·,17µM*,-7%,-2%
SMILES,NPC1 prom act,Rab9 prom act,SMN2 splice up,FLuc modulator,p53 reactivation,ELG1 genotox
CCCCCCOC(=O)c1ccc(OC(=O)c2cccnc2)cc1,1%,3%,14%,?,26%,18µM*
c1ccc(OCc2nc3ccccc3s2)cc1,2.5µM*,2.8µM*,13µM*,3.4µM*,?,?
Cc1ccccc1-c1noc(-c2cc(C(C)C)[nH]n2)n1,·,·,·,11µM*,·,·
O=C(NC(=S)Nc1cccc2c(O)cccc12)c1ccco1,9%,17%,·,21µM*,-2%,0%
O=C(Nc1nnc(-c2cccs2)o1)c1cc(-c2ccccc2)nc2ccccc12,-3%,-2%,-92%,19µM*,?,-8%
O=C(Nc1ccc(-c2nc3ccccc3o2)cc1)c1cc(-n2cnnc2)ccc1Cl,-2%,-3%,-80%,?,8%,0%
CC(C)c1ccc(N(CC(=O)NCCCN2CCOCC2)S(=O)(=O)c2ccccc2)cc1,0%,-5%,·,2%,-8%,0%
CC(=O)Oc1ccc(C(=O)Nc2cccc(C(=O)NC(C)(C)C)c2)cc1,2%,-8%,-23%,19µM*,4%,1%
Cc1cccc(/C(N)=N/OC(=O)COc2ccc(Cl)cc2)c1,4%,-2%,8%,-17%,2%,6%
COc1ccc(-n2cc(CNCCc3cscn3)c(-c3ccccc3Cl)n2)cc1,-1%,0%,·,24µM*,5%,-2%
COc1ccc(-c2noc(CC(=O)N(C)c3cc(Cl)c(OC)cc3OC)n2)cc1,·,·,·,5%,·,·
O=C(NCc1ccccc1Cl)C1CCCN(c2ncnc3onc(-c4ccc(F)cc4)c23)C1 (stereo not given),·,·,·,-13%,·,·
CCOC(=O)Cc1csc(NC(=O)c2ccc3ccccc3n2)n1,1.6µM*,1µM*,·,15µM*,5%,-7%
Cc1ccc(NC(=O)c2cnc(SCC(=O)NCC3CCCO3)n(C)c2=O)cc1C (stereo not given),?,?,·,4.8µM*,20%,21µM*
Cc1ccc(NCC(=O)Nc2cccc(F)c2)cc1S(=O)(=O)N1CCCCCC1,-8%,-7%,·,4%,-11%,-3%
COc1ccc2c(c1)CC/C(=C\C=C\c1ccccc1OC)C2=O,?,?,11µM*,2.1µM*,?,9%
COc1ccccc1-c1ccc2nnc(SC)n2n1,0%,5%,·,4%,-12%,?
Cc1c(C#N)c(NC(=O)CCl)n(Cc2cccs2)c1C,-35%,-40%,-103%,5%,-12%,-10%
O=C(O)c1cc(/C=C/C(=O)c2cc(F)ccc2O)c2c(c1)COCO2,1%,-2%,·,30µM*,0%,12%
COc1ccc(C(=O)NCCc2ccc(C(F)(F)F)cc2)cc1S(=O)(=O)N1CCOCC1,-2%,-2%,·,1%,-4%,-8%
COC(=O)c1c(C)[nH]c(C(=O)/C=C/c2ccc(C)cc2)c1C,1%,0%,·,2.1µM*,5%,?
CCOc1ccc(NC(=O)CSc2nc(C)c(C(=O)Nc3ccccc3)c(-c3ccc(Cl)cc3)c2C#N)cc1,·,·,-6%,-2%,·,·
